# Reference: ChEMBL document CHEMBL1961873, “Compounds: GSK PKIS; Assays: Nanosyn kinase panel” (2012)
# Several values for one entry are separate records, joined by “and”; a condition that tells them apart may be missing. Identical values can stand only once.
# Tests used:
# [1] = target: Serine/threonine-protein kinase MARK2 (Homo sapiens) (UniProt Q7KZI7); conditions: at 1 µM
# [2] = target: PAS domain-containing serine/threonine-protein kinase (Homo sapiens) (UniProt Q96RG2); conditions: at 0.1 µM
# PAS domain-containing serine/threonine-protein kinase (Homo sapiens), sequence (Q96RG2 whole entry, the tested form may be a part, canonical isoform): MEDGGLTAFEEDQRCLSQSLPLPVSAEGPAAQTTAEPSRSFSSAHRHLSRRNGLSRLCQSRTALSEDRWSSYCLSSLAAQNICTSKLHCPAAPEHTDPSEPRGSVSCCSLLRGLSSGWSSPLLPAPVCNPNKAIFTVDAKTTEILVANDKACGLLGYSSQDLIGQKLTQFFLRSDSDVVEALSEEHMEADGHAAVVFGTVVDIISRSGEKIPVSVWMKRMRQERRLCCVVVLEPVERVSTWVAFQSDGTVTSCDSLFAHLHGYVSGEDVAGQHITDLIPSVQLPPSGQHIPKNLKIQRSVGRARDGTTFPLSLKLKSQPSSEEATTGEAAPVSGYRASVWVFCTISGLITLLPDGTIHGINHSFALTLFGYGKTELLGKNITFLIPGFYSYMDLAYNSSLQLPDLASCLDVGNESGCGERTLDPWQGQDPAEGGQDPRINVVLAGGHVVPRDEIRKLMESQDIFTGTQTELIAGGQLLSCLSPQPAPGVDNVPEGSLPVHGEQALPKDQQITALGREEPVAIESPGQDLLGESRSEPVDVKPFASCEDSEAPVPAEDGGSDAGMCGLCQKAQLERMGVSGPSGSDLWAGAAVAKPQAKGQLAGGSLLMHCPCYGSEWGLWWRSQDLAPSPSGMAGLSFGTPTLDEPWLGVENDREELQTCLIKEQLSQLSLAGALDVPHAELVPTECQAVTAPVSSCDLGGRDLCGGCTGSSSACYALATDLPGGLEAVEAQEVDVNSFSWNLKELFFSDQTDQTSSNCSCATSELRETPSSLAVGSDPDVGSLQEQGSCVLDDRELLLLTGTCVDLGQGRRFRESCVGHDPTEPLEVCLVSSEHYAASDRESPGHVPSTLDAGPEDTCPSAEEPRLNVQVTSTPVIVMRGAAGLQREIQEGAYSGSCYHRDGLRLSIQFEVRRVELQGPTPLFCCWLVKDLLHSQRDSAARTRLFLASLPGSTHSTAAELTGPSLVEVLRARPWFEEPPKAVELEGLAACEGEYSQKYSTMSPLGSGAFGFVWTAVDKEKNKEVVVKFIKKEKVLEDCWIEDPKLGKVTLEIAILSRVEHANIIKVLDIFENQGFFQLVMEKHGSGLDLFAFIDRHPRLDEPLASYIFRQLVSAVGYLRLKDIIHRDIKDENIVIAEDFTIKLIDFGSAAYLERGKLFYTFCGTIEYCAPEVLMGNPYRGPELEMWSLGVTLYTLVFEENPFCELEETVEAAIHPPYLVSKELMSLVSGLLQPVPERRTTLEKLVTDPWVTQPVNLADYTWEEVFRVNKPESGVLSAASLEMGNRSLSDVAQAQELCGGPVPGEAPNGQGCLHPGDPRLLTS
# [3] = target: PAS domain-containing serine/threonine-protein kinase (Homo sapiens) (UniProt Q96RG2); conditions: at 1 µM
# [4] = target: Phosphorylase b kinase gamma catalytic chain, skeletal muscle/heart isoform (Homo sapiens) (UniProt Q16816); conditions: at 0.1 µM
# Phosphorylase b kinase gamma catalytic chain, skeletal muscle/heart isoform (Homo sapiens), sequence (Q16816 whole entry, looked up, canonical isoform): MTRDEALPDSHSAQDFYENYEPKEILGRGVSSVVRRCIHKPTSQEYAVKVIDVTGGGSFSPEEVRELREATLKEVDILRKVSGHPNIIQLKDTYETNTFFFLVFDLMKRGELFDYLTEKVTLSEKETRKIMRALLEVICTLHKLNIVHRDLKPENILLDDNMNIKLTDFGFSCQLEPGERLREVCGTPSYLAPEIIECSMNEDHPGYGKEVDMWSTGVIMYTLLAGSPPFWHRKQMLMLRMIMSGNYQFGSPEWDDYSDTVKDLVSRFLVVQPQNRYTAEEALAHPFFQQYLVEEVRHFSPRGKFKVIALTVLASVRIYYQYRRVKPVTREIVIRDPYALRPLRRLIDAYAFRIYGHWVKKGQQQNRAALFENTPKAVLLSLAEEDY
# [5] = target: Phosphorylase b kinase gamma catalytic chain, skeletal muscle/heart isoform (Homo sapiens) (UniProt Q16816); conditions: at 1 µM
# [6] = target: T1, Phosphorylase b kinase gamma catalytic chain, liver/testis isoform (Homo sapiens) (UniProt P15735); conditions: at 0.1 µM
# T1 sequence (whole entry): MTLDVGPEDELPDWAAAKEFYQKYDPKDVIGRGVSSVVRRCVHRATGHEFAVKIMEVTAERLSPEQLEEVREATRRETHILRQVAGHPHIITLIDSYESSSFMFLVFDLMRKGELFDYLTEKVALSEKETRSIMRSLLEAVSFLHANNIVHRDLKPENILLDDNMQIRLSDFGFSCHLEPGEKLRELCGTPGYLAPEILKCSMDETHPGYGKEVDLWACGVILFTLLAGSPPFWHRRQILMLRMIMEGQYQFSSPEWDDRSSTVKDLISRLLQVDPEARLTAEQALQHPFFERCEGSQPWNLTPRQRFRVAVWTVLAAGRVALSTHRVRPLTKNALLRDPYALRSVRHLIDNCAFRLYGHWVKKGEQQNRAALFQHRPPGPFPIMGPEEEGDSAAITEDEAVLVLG
# [7] = target: T1, Phosphorylase b kinase gamma catalytic chain, liver/testis isoform (Homo sapiens); conditions: at 1 µM
# [8] = target: Serine/threonine-protein kinase pim-1 (Homo sapiens) (UniProt P11309); conditions: at 0.1 µM
# Serine/threonine-protein kinase pim-1 (Homo sapiens), sequence (P11309 whole entry, looked up): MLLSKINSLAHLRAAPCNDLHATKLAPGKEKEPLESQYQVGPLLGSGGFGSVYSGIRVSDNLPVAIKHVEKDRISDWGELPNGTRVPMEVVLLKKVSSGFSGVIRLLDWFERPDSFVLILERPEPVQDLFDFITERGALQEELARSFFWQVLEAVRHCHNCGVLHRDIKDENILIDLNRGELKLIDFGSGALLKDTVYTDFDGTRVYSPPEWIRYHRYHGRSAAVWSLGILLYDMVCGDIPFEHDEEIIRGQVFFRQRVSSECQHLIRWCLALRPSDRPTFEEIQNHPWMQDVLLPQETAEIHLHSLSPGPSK
# [9] = target: Serine/threonine-protein kinase pim-1 (Homo sapiens) (UniProt P11309); conditions: at 1 µM
# [10] = target: Serine/threonine-protein kinase pim-2 (Homo sapiens) (UniProt Q9P1W9); conditions: at 0.1 µM
# Serine/threonine-protein kinase pim-2 (Homo sapiens), sequence (Q9P1W9 whole entry, looked up): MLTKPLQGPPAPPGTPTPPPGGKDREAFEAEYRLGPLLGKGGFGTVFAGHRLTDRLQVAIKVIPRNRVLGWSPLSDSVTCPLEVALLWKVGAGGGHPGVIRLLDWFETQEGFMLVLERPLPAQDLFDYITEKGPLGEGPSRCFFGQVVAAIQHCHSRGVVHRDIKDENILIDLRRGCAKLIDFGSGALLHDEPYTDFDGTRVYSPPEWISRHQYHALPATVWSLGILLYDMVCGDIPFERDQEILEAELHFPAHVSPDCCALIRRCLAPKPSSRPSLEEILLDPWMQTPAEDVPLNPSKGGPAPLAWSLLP
# [11] = target: Serine/threonine-protein kinase pim-2 (Homo sapiens) (UniProt Q9P1W9); conditions: at 1 µM
# [12] = target: Serine/threonine-protein kinase pim-3 (Homo sapiens) (UniProt Q86V86); conditions: at 0.1 µM
# [13] = target: Serine/threonine-protein kinase pim-3 (Homo sapiens) (UniProt Q86V86); conditions: at 1 µM
# [14] = target: T2, MAP kinase-activated protein kinase 5 (Homo sapiens) (UniProt Q8IW41); conditions: at 0.1 µM
# T2 sequence (whole entry): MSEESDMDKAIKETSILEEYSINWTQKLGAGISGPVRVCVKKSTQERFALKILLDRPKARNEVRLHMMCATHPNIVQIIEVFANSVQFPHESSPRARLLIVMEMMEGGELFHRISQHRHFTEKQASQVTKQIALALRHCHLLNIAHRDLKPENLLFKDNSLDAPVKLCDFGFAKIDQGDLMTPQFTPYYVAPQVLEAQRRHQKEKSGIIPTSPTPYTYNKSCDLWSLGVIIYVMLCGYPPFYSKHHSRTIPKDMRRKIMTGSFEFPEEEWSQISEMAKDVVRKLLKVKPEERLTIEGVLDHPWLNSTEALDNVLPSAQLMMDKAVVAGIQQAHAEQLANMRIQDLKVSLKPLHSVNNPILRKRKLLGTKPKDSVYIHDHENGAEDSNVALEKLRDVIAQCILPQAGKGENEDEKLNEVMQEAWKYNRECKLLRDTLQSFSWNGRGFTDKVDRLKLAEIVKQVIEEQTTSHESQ
# [15] = target: T2, MAP kinase-activated protein kinase 5 (Homo sapiens); conditions: at 1 µM
# [16] = target: Serine/threonine-protein kinase SIK1 (Homo sapiens) (UniProt P57059); conditions: at 0.1 µM
# Serine/threonine-protein kinase SIK1 (Homo sapiens), sequence (P57059 whole entry): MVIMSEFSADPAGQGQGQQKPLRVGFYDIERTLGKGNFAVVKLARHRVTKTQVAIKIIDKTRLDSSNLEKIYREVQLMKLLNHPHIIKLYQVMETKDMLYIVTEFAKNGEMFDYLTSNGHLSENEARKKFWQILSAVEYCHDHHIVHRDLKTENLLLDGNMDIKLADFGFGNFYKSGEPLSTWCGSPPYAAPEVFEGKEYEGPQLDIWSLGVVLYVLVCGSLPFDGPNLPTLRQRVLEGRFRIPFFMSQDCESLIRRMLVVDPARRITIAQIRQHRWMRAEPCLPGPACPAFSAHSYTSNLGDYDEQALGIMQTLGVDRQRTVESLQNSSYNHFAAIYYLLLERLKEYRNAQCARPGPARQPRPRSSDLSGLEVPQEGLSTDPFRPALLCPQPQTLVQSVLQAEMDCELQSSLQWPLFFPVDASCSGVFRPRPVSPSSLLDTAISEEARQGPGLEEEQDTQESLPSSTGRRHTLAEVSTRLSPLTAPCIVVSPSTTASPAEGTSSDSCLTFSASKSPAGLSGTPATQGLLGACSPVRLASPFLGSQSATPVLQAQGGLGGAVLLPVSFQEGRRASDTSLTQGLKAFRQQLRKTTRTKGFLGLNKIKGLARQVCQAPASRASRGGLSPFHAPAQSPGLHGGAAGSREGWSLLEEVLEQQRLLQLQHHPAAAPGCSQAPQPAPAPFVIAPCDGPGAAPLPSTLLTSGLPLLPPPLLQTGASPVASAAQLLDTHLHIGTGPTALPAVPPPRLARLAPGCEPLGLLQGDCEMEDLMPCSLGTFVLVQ
# [17] = target: Serine/threonine-protein kinase SIK1 (Homo sapiens) (UniProt P57059); conditions: at 1 µM
# [18] = target: Serine/threonine-protein kinase SIK2 (Homo sapiens) (UniProt Q9H0K1); conditions: at 0.1 µM
# [19] = target: Serine/threonine-protein kinase SIK2 (Homo sapiens) (UniProt Q9H0K1); conditions: at 1 µM
# [20] = target: T3, Serine/threonine-protein kinase TBK1 (Homo sapiens) (UniProt Q9UHD2); conditions: at 0.1 µM;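 further: values are the mean TBK1 inhibition, taken from the GSK PKIS screening data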
# T3 sequence (whole entry): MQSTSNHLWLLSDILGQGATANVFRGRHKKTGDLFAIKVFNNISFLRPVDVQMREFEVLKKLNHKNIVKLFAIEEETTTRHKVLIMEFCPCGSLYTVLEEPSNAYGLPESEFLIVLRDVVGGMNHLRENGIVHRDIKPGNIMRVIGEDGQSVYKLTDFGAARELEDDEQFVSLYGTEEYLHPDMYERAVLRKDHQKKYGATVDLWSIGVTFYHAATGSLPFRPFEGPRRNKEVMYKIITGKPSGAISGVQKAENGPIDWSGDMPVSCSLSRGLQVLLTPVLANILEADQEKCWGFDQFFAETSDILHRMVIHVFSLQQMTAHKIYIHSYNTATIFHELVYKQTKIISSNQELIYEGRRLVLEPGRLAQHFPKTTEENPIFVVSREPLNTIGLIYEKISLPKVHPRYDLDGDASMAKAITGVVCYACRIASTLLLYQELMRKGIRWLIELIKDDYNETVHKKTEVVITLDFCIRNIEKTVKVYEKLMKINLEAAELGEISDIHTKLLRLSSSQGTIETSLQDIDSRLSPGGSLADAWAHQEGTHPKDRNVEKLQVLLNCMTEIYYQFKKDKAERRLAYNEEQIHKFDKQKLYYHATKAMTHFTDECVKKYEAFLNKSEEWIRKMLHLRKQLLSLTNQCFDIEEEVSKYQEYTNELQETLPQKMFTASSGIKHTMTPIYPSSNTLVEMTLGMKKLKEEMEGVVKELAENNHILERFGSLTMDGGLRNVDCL
# Serine/threonine-protein kinase MARK2 (Homo sapiens), sequence (Q7KZI7 whole entry, the tested form may be a part): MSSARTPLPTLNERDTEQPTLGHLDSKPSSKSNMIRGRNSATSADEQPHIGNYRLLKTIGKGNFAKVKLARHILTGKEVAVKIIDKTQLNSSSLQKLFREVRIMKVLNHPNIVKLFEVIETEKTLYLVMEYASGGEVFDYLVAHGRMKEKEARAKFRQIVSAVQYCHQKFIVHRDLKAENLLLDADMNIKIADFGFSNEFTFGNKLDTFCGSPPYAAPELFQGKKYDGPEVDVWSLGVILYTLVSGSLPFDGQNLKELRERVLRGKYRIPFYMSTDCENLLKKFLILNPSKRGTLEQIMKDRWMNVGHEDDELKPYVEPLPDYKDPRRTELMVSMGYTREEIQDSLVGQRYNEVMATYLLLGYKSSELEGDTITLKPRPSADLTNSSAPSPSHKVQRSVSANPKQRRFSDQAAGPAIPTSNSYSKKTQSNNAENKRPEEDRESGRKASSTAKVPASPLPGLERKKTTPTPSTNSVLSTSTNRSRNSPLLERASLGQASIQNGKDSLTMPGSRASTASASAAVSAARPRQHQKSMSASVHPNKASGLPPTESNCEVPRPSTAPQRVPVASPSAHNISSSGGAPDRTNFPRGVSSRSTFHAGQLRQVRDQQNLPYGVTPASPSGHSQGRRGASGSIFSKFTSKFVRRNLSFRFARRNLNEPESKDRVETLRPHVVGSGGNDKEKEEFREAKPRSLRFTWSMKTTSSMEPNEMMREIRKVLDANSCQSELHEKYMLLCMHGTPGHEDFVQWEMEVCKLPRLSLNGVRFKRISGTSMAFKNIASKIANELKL
Structure (SMILES),inhibition [1],inhibition [2],inhibition [3],inhibition [4],inhibition [5],inhibition [6],inhibition [7],inhibition [8],inhibition [9],inhibition [10],inhibition [11],inhibition [12],inhibition [13],inhibition [14],inhibition [15],inhibition [16],inhibition [17],inhibition [18],inhibition [19],inhibition [20]
CN1CCC(C(=O)Nc2n[nH]c3nc(-c4ccc(O)cc4)c(Br)cc23)CC1,2.87% and -0.48%,0.12% and 1.36%,1.4% and -0.48%,7.58% and -0.16%,16.1% and 3.32%,4.67% and 1.73%,9.01% and 2.52%,5.3% and 6.07%,34.8% and 33.4%,-0.97% and 1.73%,14.5% and 16.5%,8.95% and 8.97%,48.5% and 44.8%,1.61% and 0.79%,3.66% and 0.86%,3.1% and 1.53%,9.27% and 8.23%,7.89% and -2.04%,9.87% and 5.33%,4.48% and 3.27%
CS(=O)(=O)CCNCc1ccoc1-c1ccc2ncnc(Nc3ccc(OCc4ccccc4)cc3)c2c1,-2.18%,1.27%,0.16%,2.12%,3.12%,0.65%,0.15%,0.23%,-0.94%,0.1%,-0.21%,0.58%,-0.84%,0.44%,0.78%,2.99%,4.48%,-0.71%,-0.59%,0.39%
CN(C)CCNC(=O)Nc1ccc(N(C)c2ccnc(Nc3ccc(CS(C)(=O)=O)cc3)n2)cc1,7.11%,1.26%,-0.25%,2.14%,4.59%,4.64%,1.59%,1.06%,1.39%,0.27%,2.68%,-0.48%,-1.2%,1.02%,0.33%,5.41%,31.9%,8.68%,13.6%,2.12%
COc1cc2c(cc1Nc1nc(Nc3cccc(F)c3C(N)=O)c3cc[nH]c3n1)N(C(=O)CN1CCN(C(C)C)CC1)CC2,3.63%,-0.77%,-0.72%,0.29%,9.54%,3.29%,5.63%,1.43%,0.21%,-0.02%,0.2%,0.01%,1.84%,0.57%,1.03%,5.86%,8.52%,3.09%,0.18%,2.33%
COc1cc(N2CCN(C(C)C)CC2)ccc1Nc1nc(Nc2cccc3ncccc23)c2cc[nH]c2n1,1.39%,-0.26%,-0.72%,2.93%,28.6%,-1.68%,0.96%,0.12%,0.51%,-0.9%,0.36%,-0.71%,0.17%,0.21%,-0.62%,-2.95%,0.48%,-4.22%,3.12%,-0.11%
CCOc1ccc2c(-c3ccnc(Nc4cc(OC)cc(C(F)(F)F)c4)n3)cnn2n1,1.23%,0%,0.64%,1.57%,0.94%,0.61%,0.99%,0.51%,-0.17%,-0.46%,-0.11%,1.13%,1.42%,-0.27%,-0.8%,2.02%,6.72%,-0.16%,2.02%,-0.57%
O=C(O[C@H]1CN[C@H](C#Cc2cc3ncnc(Nc4ccc(OCc5cccc(F)c5)c(Cl)c4)c3s2)C1)N1CCOCC1,-1.51%,0.31%,0.78%,6.72%,7.76%,7.04%,9.85%,0.79%,0.58%,-0.36%,0.28%,0.37%,1.35%,2.46%,4.32%,2.74%,9.18%,8.56%,11.1%,1.96%
